# IDE exosite FP – displaces the probe from the exo-site of human IDE; P14735; purified IDE, FL-6b probe fluorescence polarization; active compounds read low; z-score at 20 µM; hit rate 6.3% among 17,000;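 active = z-score of -3 or lower, meaning strong loss of probe binding signal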;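 also: His-tagged human IDE residues 42-1019 made in E. coli with 30 nM FL-6b probe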
# * = called active by the depositor; ! = a repeat was not active. Many of the other results were omitted from the sample, so hits are more common in it than they were.
SMILES,IDE exosite FP
COc1cccc(C#Cc2ccc([C@@H]3[C@@H](CO)N4C(=O)CN(C(=O)Cc5cccnc5)C[C@H]34)cc2)c1,-2.3
O=C(CN1CCOCC1)N1CCCCN2[C@@H](CO)[C@@H](c3ccc(-c4ccccc4F)cc3)[C@@H]2C1,-5.1*
Cc1ccc(-c2ccc([C@H]3[C@H](CO)N4C(=O)CN(C(=O)Nc5ccc(F)cc5)C[C@@H]34)cc2)cc1,1.2
C[C@@H]1CN([C@@H](C)CO)C(=O)CCCn2nncc2CO[C@H]1CN(C)C(=O)Nc1ccc2c(c1)OCCO2,-1.1
CN1C(=O)c2cc(NC(=O)Nc3ccccc3Cl)ccc2OC[C@@H]2O[C@H](CC(=O)O)CC[C@H]21,-0.65
O=C(NC1CCCC1)N1CCCCN2[C@H](C1)[C@@H](c1ccc(/C=C/c3ccccc3)cc1)[C@@H]2CO,-9.6*
CN(C)CC(=O)N1CCCCN2[C@@H](CO)[C@@H](c3ccc(-c4ccccc4)cc3)[C@@H]2C1,-0.78
COc1cccc(-c2ccc(C3[C@@H]4CN(C(=O)C5CCOCC5)C[C@H]3N4)cc2)c1 (stereo partly specified),-7.1*!
CS(=O)(=O)N1[C@H](C#N)[C@H](c2ccccc2-c2ccccc2F)[C@H]1CO,-0.99
Cc1cccc(-c2ccc([C@H]3[C@@H](CO)N4CCCCN(S(=O)(=O)c5cn(C)cn5)C[C@H]34)cc2)c1,-11*
N#Cc1cccc(-c2ccc(C3[C@H]4CNC[C@@H]3N4Cc3ccc(F)cc3)cc2)c1 (stereo partly specified),3
COc1ccc(-c2ccccc2[C@H]2[C@@H](C#N)N(C(=O)C3CC3)[C@H]2CO)cc1,3
N#C[C@@H]1[C@@H](c2ccccc2)[C@@H](CO)N1S(=O)(=O)Cc1ccccc1,0.68
O=C(CN1CCOCC1)N1C[C@@H]2N[C@H](C1)C2c1ccc(-c2ccccc2)cc1 (stereo partly specified),1.6
COc1cccc(-c2ccc([C@@H]3[C@@H](C#N)N(C(=O)Cc4ccccc4)[C@H]3CO)cc2)c1,3
O=S(=O)(c1ccccc1)N1CC2(C1)[C@@H](c1ccccc1)[C@@H](CO)N2CC1CCOCC1,1
O=C(c1ccncc1)N1CCCCN2[C@H](C1)[C@H](c1ccc(-c3ccccc3)cc1)[C@@H]2CO,1.9
COc1ccc(-c2ccc([C@H]3[C@H]4CN(C(=O)NC(C)C)CCCCN4[C@H]3CO)cc2)cc1,-11*
CCCNC(=O)N1CC(=O)N2[C@H](CO)[C@@H](c3ccc(C#Cc4cccc(OC)c4)cc3)[C@H]2C1,0.01
COc1cccc(NC(=O)Nc2ccc3c(c2)C(=O)N(C)C[C@@H](OC)[C@@H](C)CN[C@@H](C)CO3)c1,-0.14
CC(C)N(C[C@H]1[C@@H](c2ccccc2)[C@@H](CO)N1CC1CC1)C(=O)C1CCC1,1
CCC(=O)N1CCCCN2[C@@H](CO)[C@H](c3ccc(-c4ccc(F)cc4)cc3)[C@@H]2C1,2.7
CC(=O)N1CCCCN2[C@@H](CO)[C@H](c3ccc(-c4ccc(C)cc4)cc3)[C@@H]2C1,-0.57
COc1ccc(-c2ccc([C@@H]3[C@H]4CN(C(=O)C5CCC5)CC(=O)N4[C@H]3CO)cc2)cc1,3.1
O=C(Nc1ccccc1F)N1CCCCN2[C@@H](CO)[C@@H](c3ccc(C#Cc4ccccc4)cc3)[C@@H]2C1,-0.93
SMILES,IDE exosite FP
CCCC#Cc1ccc([C@@H]2[C@@H](CO)N3CCCCN(S(=O)(=O)CC)C[C@H]23)cc1,3
CCC(=O)N1CC(=O)N2[C@@H](CO)[C@@H](c3ccc(C#CC4CCCCC4)cc3)[C@@H]2C1,2
CCCC#Cc1ccc([C@@H]2[C@H]3CN(S(C)(=O)=O)CCCCN3[C@H]2CO)cc1,0.53
Cc1noc(C)c1NC(=O)N1C[C@@H](O)COC[C@@H]2O[C@H](CC(=O)N3CCc4ccccc4C3)CC[C@H]21,-0.079
OC[C@@H]1[C@@H](c2ccc(C#Cc3ccccc3)cc2)[C@H]2CN(Cc3cncnc3)CCCCN12,0.19
CN(C)CC(=O)N1CCCCN2[C@H](CO)[C@H](c3ccc(-c4ccccc4)cc3)[C@H]2C1,2.3
CN1C(=O)c2cc(NS(C)(=O)=O)ccc2OC[C@@H]2O[C@@H](CC(=O)N3CCOCC3)CC[C@H]21,-1
Cc1cccc(S(=O)(=O)N2CCCCN3[C@H](CO)[C@H](c4ccc(C#C[C@H](C)O)cc4)[C@H]3C2)c1,1.7
C[C@@H]1CCCCO[C@H](CN(C)Cc2ccc3c(c2)OCO3)[C@H](C)CN([C@H](C)CO)C(=O)c2cc(NS(=O)(=O)c3cn(C)cn3)ccc2O1,1.4
CO[C@H]1CN(C)C(=O)c2cc(NS(=O)(=O)c3cccc(Cl)c3)ccc2OC[C@H](C)NC[C@H]1C,-0.89
O=C(CC1CC1)N1CC(=O)N2[C@H](CO)[C@H](c3ccc(C#Cc4cccc(F)c4)cc3)[C@@H]2C1,-3.2*
C[C@@H]1CN([C@@H](C)CO)C(=O)c2cc(NS(=O)(=O)c3cn(C)cn3)ccc2O[C@H]1CN(C)S(=O)(=O)c1ccc(F)cc1,-0.032
CN(C[C@H]1[C@H](c2ccccc2)[C@@H](CO)N1CC1CC1)C(=O)c1ccccc1,-0.92
O=C(NC1CCCCC1)N1CC(=O)N2[C@H](CO)[C@@H](c3ccc(-c4ccncc4)cc3)[C@H]2C1,-0.66
CC(C)(C)[S@@](=O)N1Cc2cc(C(=O)NCc3ccccc3F)nc(-c3cccc(-c4cncnc4)c3)c2[C@H]1CCO,-5.5*
COc1ccc2c3c([nH]c2c1)[C@@H](CO)NCC31CCN(Cc2ccc(F)cc2)CC1,-0.47
CN(C)CC(=O)N1[C@H](C#N)[C@H](c2ccc(-c3ccccc3F)cc2)[C@H]1CO,1.7
COc1ccccc1-c1cnc2c(c1)C(=O)N([C@H](C)CO)C[C@H](C)[C@H](CN(C)C(=O)CC1CC1)O2,-1.9
CO[C@@H]1CN(C)C(=O)c2cc(NC(=O)NC(C)C)ccc2OC[C@@H](C)N(C(=O)CN(C)C)C[C@H]1C,0.95
CCCNC(=O)N1CCC2(CC1)CN(Cc1cccc(OC)c1)[C@@H](CO)c1[nH]c3cc(OC)ccc3c12,-3.1*
COCC(=O)N(C[C@@H]1[C@@H](c2ccccc2)[C@H](CO)N1C(=O)NC(C)C)C(C)C,-1.5
CN(C)C(=O)c1cccc(-c2ccccc2[C@@H]2[C@@H](C#N)N(C(=O)C3CC3)[C@@H]2CO)c1,1.1
O=C(CN1CCOCC1)N1CCCCN2[C@H](C1)[C@@H](c1ccc(C#Cc3ccccc3F)cc1)[C@@H]2CO,-5*
Cc1cccc(-c2ccc([C@@H]3[C@H](CO)N4C(=O)CN(C(=O)c5cccnc5)C[C@@H]34)cc2)c1,-6.3*
CN(C)C(=O)c1ccc(-c2ccc([C@H]3[C@@H](CO)N4CCCCN(C(=O)C5CC5)C[C@H]34)cc2)cc1,3.7
SMILES,IDE exosite FP
CCC(=O)NC[C@@H]1[C@H](c2ccccc2)[C@H](CO)N1C(=O)C1CC1,1.9
C[C@@H](O)C#Cc1ccc([C@@H]2[C@@H](CO)N3CCCCN(S(=O)(=O)c4ccccc4)C[C@@H]23)cc1,0.48
COc1ccc(S(=O)(=O)N2CC3(CN(C(=O)CN(C)C)[C@H](CO)c4c3c3ccc(OC)cc3n4C)C2)cc1,1.5
CN(C)C(=O)c1cccc(-c2ccc([C@@H]3[C@@H](C#N)N(C(=O)C4CC4)[C@@H]3CO)cc2)c1,-3.6*
Cc1ccc(-c2ccc(C3[C@H]4CNC[C@@H]3N4C(=O)NC(C)C)cc2)cc1 (stereo partly specified),0.9
O=C(CC1CC1)N1CC2(C1)[C@H](c1ccccc1)[C@H](CO)N2Cc1ccccn1,-1.2
CCCNC(=O)N1CC(=O)N2[C@H](C1)[C@@H](c1ccc(-c3ccc(F)cc3)cc1)[C@@H]2CO,0.76

# Screening results: PubChem, Broad Institute
